Measurements reported in the supplement of paper PMC8728848.
This is one part of a sample in which the strongest signals are shown more often than they occur.

Experiments:
Experiment in all cases: glycan array binding signal (z-score within array); higher = stronger binding
Details in all cases: glycan notation: IUPAC condensed, linker removed
[1] = biological target: GlcNAc(b1-3)Gal(b1-4)GlcNAc(b1-3)Gal(b1-4)GlcNAc(b1-3)GalNAc
Summary of the method: (§1)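 Glycan array data were curated from 3228 arrays in the Consortium for Functional Glycomics database and kept only where the protein sequence was available. Glycan names were converted to IUPAC-condensed notation, and columns mapping to the same glycan were averaged. The binding signal is a within-array Z-score, averaged across arrays of the same protein sequence at different concentrations or buffers and across linkers. Negative Z-scores can be read as non-binding.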

[2] = biological target: GlcNAc(b1-3)Gal(b1-4)GlcNAc(b1-6)[GlcNAc(b1-3)Gal(b1-3)]GalNAc
Summary of the method: as §1

[3] = biological target: GlcNAc6S(b1-3)Gal(b1-4)GlcNAc
Summary of the method: as §1

[4] = biological target: Man(a1-2)Man(a1-3)Man
Summary of the method: as §1

[5] = biological target: Neu5Ac(a2-3)Gal(b1-4)GlcNAc(b1-2)Man
Summary of the method: as §1

[6] = biological target: Neu5Ac(a2-3)Gal(b1-4)GlcNAc(b1-6)[Gal(b1-3)]GalNAc
Summary of the method: as §1

[7] = biological target: Neu5Ac(a2-3)Gal(b1-4)[Fuc(a1-3)]GlcNAc(b1-3)Gal(b1-4)[Fuc(a1-3)]GlcNAc(b1-3)Gal(b1-4)[Fuc(a1-3)]GlcNAc
Summary of the method: as §1

[8] = biological target: Neu5Ac(a2-3)[GalNAc(b1-4)]Gal(b1-4)Glc
Summary of the method: as §1

[9] = biological target: Neu5Ac(a2-6)Gal(b1-4)GlcNAc(b1-2)Man(a1-3)[GlcNAc(b1-2)Man(a1-6)]Man(b1-4)GlcNAc(b1-4)GlcNAc
Summary of the method: as §1

[10] = biological target: Neu5Ac(a2-6)Gal(b1-4)GlcNAc(b1-2)Man(a1-6)Man(b1-4)GlcNAc(b1-4)GlcNAc
Summary of the method: as §1

[11] = biological target: Neu5Ac(a2-6)Gal(b1-4)GlcNAc(b1-2)Man(a1-6)[Man(a1-3)]Man(b1-4)GlcNAc(b1-4)GlcNAc
Summary of the method: as §1

[12] = biological target: Neu5Ac(a2-6)Gal(b1-4)GlcNAc(b1-6)[Gal(b1-3)GlcNAc(b1-3)]Gal(b1-4)Glc
Summary of the method: as §1

[13] = biological target: Neu5Ac(a2-6)GlcNAc(b1-4)GlcNAc
Summary of the method: as §1

[14] = biological target: Neu5Ac(a2-8)Neu5Ac(a2-3)[GalNAc(b1-4)]Gal(b1-4)Glc
Summary of the method: as §1

[15] = biological target: Neu5Ac9Ac(a2-6)Gal(b1-4)GlcNAc
Summary of the method: as §1

[16] = biological target: Fuc(a1-2)Gal(b1-3)GalNAc(a1-3)[Fuc(a1-2)]Gal(b1-4)Glc
Summary of the method: as §1

[17] = biological target: Fuc(a1-2)Gal(b1-3)GalNAc(b1-3)Gal
Summary of the method: as §1

[18] = biological target: Fuc(a1-2)Gal(b1-4)Glc6S
Summary of the method: as §1

[19] = biological target: Fuc(a1-2)Gal6S(b1-3)GlcNAc6S
Summary of the method: as §1

[20] = biological target: Fuc(a1-2)Gal6S(b1-4)Glc6S
Summary of the method: as §1

[21] = biological target: Fuc(a1-2)[Gal(a1-3)]Gal(b1-3)GlcNAc(b1-2)Man(a1-3)[Fuc(a1-2)[Gal(a1-3)]Gal(b1-3)GlcNAc(b1-2)Man(a1-6)]Man(b1-4)GlcNAc(b1-4)[Fuc(a1-6)]GlcNAc
Summary of the method: as §1

[22] = biological target: Fuc(a1-2)[Gal(a1-3)]Gal(b1-4)[Fuc(a1-3)]Glc
Summary of the method: as §1

[23] = biological target: Fuc(a1-2)[Gal(a1-3)]Gal(b1-4)[Fuc(a1-3)]GlcNAc
Summary of the method: as §1

[24] = biological target: Fuc(a1-2)[GalNAc(a1-3)]Gal(b1-3)GalNAc(a1-3)[Fuc(a1-2)]Gal(b1-4)GlcNAc
Summary of the method: as §1

[25] = biological target: Fuc(a1-2)[GalNAc(a1-3)]Gal(b1-3)GalNAc(b1-3)Gal(a1-4)Gal(b1-4)Glc
Summary of the method: as §1

[26] = biological target: Fuc(a1-2)[GalNAc(a1-3)]Gal(b1-4)GlcNAc
Summary of the method: as §1

[27] = biological target: Fuc(a1-3)[Gal(b1-4)]Glc6S
Summary of the method: as §1

[28] = biological target: Fuc(a1-3)[Gal(b1-4)]GlcNAc(b1-3)Gal(b1-4)[Fuc(a1-3)]GlcNAc
Summary of the method: as §1

[29] = biological target: Fuc(a1-3)[Gal(b1-4)]GlcNAc6S
Summary of the method: as §1

[30] = biological target: Fuc(a1-4)GlcNAc
Summary of the method: as §1

[31] = biological target: Gal(b1-3)GlcNAc(b1-2)Man
Summary of the method: as §1

[32] = biological target: Gal(b1-3)GlcNAc(b1-2)Man(a1-3)[Gal(b1-3)GlcNAc(b1-2)Man(a1-6)]Man(b1-4)GlcNAc(b1-4)GlcNAc
Summary of the method: as §1

[33] = biological target: Gal(b1-3)GlcNAc(b1-3)Gal(b1-3)GlcNAc
Summary of the method: as §1

[34] = biological target: Gal(b1-3)GlcNAc6S
Summary of the method: as §1

[35] = biological target: Gal(b1-4)GalNAc(b1-3)[Fuc(a1-2)]Gal(b1-4)GlcNAc
Summary of the method: as §1

[36] = biological target: Gal(b1-4)GlcNAc(a1-6)Gal(b1-4)GlcNAc
Summary of the method: as §1

[37] = biological target: Gal(b1-4)GlcNAc(b1-2)Man(a1-3)[Gal(b1-4)GlcNAc(b1-2)Man(a1-6)]Man(b1-4)GlcNAc(b1-4)[Fuc(a1-6)]GlcNAc
Summary of the method: as §1

[38] = biological target: Gal(b1-4)GlcNAc(b1-2)[Gal(b1-4)GlcNAc(b1-4)]Man(a1-3)[GlcNAc(b1-4)][Gal(b1-4)GlcNAc(b1-2)[Gal(b1-4)GlcNAc(b1-6)]Man(a1-6)]Man(b1-4)GlcNAc(b1-4)GlcNAc
Summary of the method: as §1

[39] = biological target: Gal(b1-4)GlcNAc(b1-3)Gal(b1-3)GlcNAc
Summary of the method: as §1

[40] = biological target: Gal(b1-4)GlcNAc(b1-3)Gal(b1-4)GlcNAc
Summary of the method: as §1

[41] = biological target: Gal(b1-4)GlcNAc6P
Summary of the method: as §1

[42] = biological target: GalNAc(b1-4)GlcNAc(b1-2)Man
Summary of the method: as §1

[43] = biological target: GalNAc(b1-4)GlcNAc6S
Summary of the method: as §1

[44] = biological target: GalNAc6S(b1-4)GlcNAc
Summary of the method: as §1

[45] = biological target: Glc(b1-4)Glc
Summary of the method: as §1

B1: Wzz (Escherichia coli) (protein)
chain: MRTWKFPSVRVMMRVENNNVSGQNHDPEQIDLIDLLVQLWRGKMTIIISVIVAIVLAIGYLAVAKEKWTSTAIITQPDVGQIAGYNNAMNVIYGQAAPKVSDLQETLIGRFSSAFSALAETLDNQEEPEKLTIEPSVKNQQLPLTVSYVGQTAEGAQMKLAQYIQQVDDKVNQELEKDLKDNIALGRKNLQDSLRTQEVVAQEQKDLRIRQIQEALQYANQAQVTKPQIQQTGEDITQDTLFLLGSEALESMIKHEATRPLVFSSNYYQTRQNLLDIDNLDVDKLDIHAYLYVMKPTLPIRRDSPKKAITLILAVLLGGMVGAGIVLGRNALRNYNAK
With B1 the “glycan array binding signal (z-score)” value [1] was 0.801, the “glycan array binding signal (z-score)” value [2] was -0.084 and the “glycan array binding signal (z-score)” value [3] was 0.081. The “glycan array binding signal (z-score)” value [4] was -0.72, the “glycan array binding signal (z-score)” value [5] was 2.37 and the “glycan array binding signal (z-score)” value [6] was -0.035. For the same binder, the “glycan array binding signal (z-score)” value [7] was -1.71, the “glycan array binding signal (z-score)” value [8] was -0.397 and the “glycan array binding signal (z-score)” value [9] was 1.21. For the same binder, the “glycan array binding signal (z-score)” value [10] was 2.29, the “glycan array binding signal (z-score)” value [11] was 1.66 and the “glycan array binding signal (z-score)” value [12] was -0.436. For the same binder, the “glycan array binding signal (z-score)” value [13] was 0.29, the “glycan array binding signal (z-score)” value [14] was 1.61 and the “glycan array binding signal (z-score)” value [15] was -0.542.

B2: Apa (Mycobacterium tuberculosis), Rv1860 (protein)
chain: MHQVDPNLTRRKGRLAALAIAAMASASLVTVAVPATANADPEPAPPVPTTAASPPSTAAAPPAPATPVAPPPPAAANTPNAQPGDPNAAPPPADPNAPPPPVIAPNAPQPVRIDNPVGGFSFALPAGWVESDAAHFDYGSALLSKTTGDPPFPGQPPPVANDTRIVLGRLDQKLYASAEATDSKAAARLGSDMGEFYMPYPGTRINQETVSLDANGVSGSASYYEVKFSDPSKPNGQIWTGVIGSPAANAPDAGPPQRWFVVWLGTANNPVDKGAAKALAESIRPLVAPPPAPAPAPAEPAPAPAPAGEVAPTPTTPTPQRTLPA
In the case of B2, the “glycan array binding signal (z-score)” value [16] is reported as 2.08, the “glycan array binding signal (z-score)” value [17] is reported as 4.21 and the “glycan array binding signal (z-score)” value [18] is reported as -0.06. The “glycan array binding signal (z-score)” value [19] was 2.87, the “glycan array binding signal (z-score)” value [20] was 1.9 and the “glycan array binding signal (z-score)” value [21] was 0.338. For the same binder, the “glycan array binding signal (z-score)” value [22] was -0.318, the “glycan array binding signal (z-score)” value [23] was 0.273 and the “glycan array binding signal (z-score)” value [24] was 14.3. The “glycan array binding signal (z-score)” value [25] was 5.64, the “glycan array binding signal (z-score)” value [26] was -0.327 and the “glycan array binding signal (z-score)” value [27] was 0.898. For the same binder, the “glycan array binding signal (z-score)” value [28] was 0.272, the “glycan array binding signal (z-score)” value [29] was 1.94 and the “glycan array binding signal (z-score)” value [30] was -0.036. The “glycan array binding signal (z-score)” value [31] was 2.77, the “glycan array binding signal (z-score)” value [32] was -0.376 and the “glycan array binding signal (z-score)” value [33] was -0.31. For the same binder, the “glycan array binding signal (z-score)” value [34] was -0.259, the “glycan array binding signal (z-score)” value [35] was 5.04 and the “glycan array binding signal (z-score)” value [36] was 0.281. For the same binder, the “glycan array binding signal (z-score)” value [37] was -0.333, the “glycan array binding signal (z-score)” value [38] was 0.024 and the “glycan array binding signal (z-score)” value [39] was -0.238. For the same binder, the “glycan array binding signal (z-score)” value [40] was -0.271, the “glycan array binding signal (z-score)” value [41] was -0.455 and the “glycan array binding signal (z-score)” value [42] was -0.412. The “glycan array binding signal (z-score)” value [43] was -0.421, the “glycan array binding signal (z-score)” value [44] was 2.78 and the “glycan array binding signal (z-score)” value [45] was 2.25.
